PubChem BioAssay (NCI)
About 79,000 compounds went through this panel and 15% of them were active in at least one assay; those are over-represented in the sample as a whole. The source made the active and inactive calls. No stated cut-off is given here; in the data, active means growth inhibition above about 70%; inactive means the rest.

Columns and labels:
[1] = NCI Yeast Anticancer Drug Screen. Data for the rad50 strain (AID 155);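 further: 0% = growth of vehicle-only cultures of the same strain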; settings: S. cerevisiae rad50 strain growth inhibition; at 50.0 µM; active compounds read high
Procedure, shortened: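 A DNA repair-deficient yeast mutant serves as the test organism; compound-induced growth inhibition is calculated against vehicle-treated cells.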

[2] = NCI Yeast Anticancer Drug Screen. Data for the mec2-1 strain (AID 157); settings: S. cerevisiae mec2-1 strain, at 50.0 µM, active compounds read high
Procedure, shortened: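 Each compound was tested on mec2-1 yeast, a strain altered in DNA damage repair or cell cycle control. Growth inhibition is reported relative to vehicle.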

[3] = NCI Yeast Anticancer Drug Screen. Data for the sgs1 mgt1 strain (AID 161);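 further: 0% = growth of cultures given vehicle only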; settings: S. cerevisiae sgs1 mgt1 strain, at 50.0 µM, active compounds read high
Procedure, shortened: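 Test agents were incubated with a DNA-repair-mutant yeast strain. Growth was then read and compared against vehicle-treated controls.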

[4] = NCI Yeast Anticancer Drug Screen. Data for the cln2 rad14 strain (AID 165);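 further: 0% = growth equal to vehicle treated cultures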; settings: S. cerevisiae cln2 rad14 strain, at 50.0 µM, active compounds read high
Procedure, shortened: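 Test compounds were added to cln2 rad14 yeast cultures; inhibition of growth was then determined by comparison with vehicle treatment.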

[5] = NCI Yeast Anticancer Drug Screen. Data for the bub3 strain (AID 167); settings: S. cerevisiae bub3 mutant strain, at 50.0 µM, active compounds read high
Procedure, shortened: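 Inhibition values come from growth of compound-treated mutant yeast normalised to vehicle-treated controls.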

[6] = NCI Yeast Anticancer Drug Screen. Data for the mlh1 rad18 strain (AID 175); settings: S. cerevisiae mlh1 rad18 strain growth inhibition; at 50.0 µM; active compounds read high
Procedure, shortened: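 Inhibition values reflect reduced growth of mutant yeast versus vehicle-treated controls following compound exposure; the mutations affect DNA damage repair.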

Measured: growth inhibition

CC1(C2(C)CC2(Br)Br)CC1(Br)Br (stereo unspecified)
inactive: [1] 11.4% | [2] -0.65% | [3] 11.3% | [4] 15.8% | [5] -2.5% | [6] -0.65%

O=C1OC(=O)C2CCC12 (stereo unspecified)
inactive: [1] 14% | [2] -9.5% | [3] 3.5% | [4] 2.5% | [5] 12.5% | [6] 17.6%

O=NN(CCCl)C(=O)/N=N/C(=O)N(CCCl)N=O
inactive: [1] 6.25% | [2] -38.9% | [3] -20.4% | [4] 15.2% | [5] -3.85% | [6] 20%

C=CCOc1c(C)cc(C(N)=O)cc1C
inactive: [1] 4.45% | [2] -6.85% | [3] 24.6% | [4] 18.9% | [5] 5.45% | [6] 51.4%

CCCCCCCCCCCCCCSc1ccc2ccccc2c1
inactive: [1] -9.15% | [2] 9.3% | [3] -2.7% | [4] -20.2% | [5] -8.65% | [6] -20.3%

COc1ccc2c(c1)CCC1C2CCC2(C)C(=O)C(n3cnc4c(SC)ncnc43)CC12 (stereo unspecified)
inactive: [1] 42.3% | [2] 19.6% | [3] 58.4% | [4] 29.1% | [5] 25.2% | [6] 46.9%

CC(=O)NC(C(=O)NC(CSCc1ccccc1)C(=O)O)=C(C)C (stereo unspecified)
inactive: [1] -2.05% | [2] -13.5% | [3] 8.9% | [4] 3.1% | [5] -36.4% | [6] -11.3%

CCC(Oc1ccc(Cl)cc1Cl)C(=O)O (stereo unspecified)
inactive: [1] -4.4% | [2] -9.8% | [3] -8.65% | [4] -8.25% | [5] -10.2% | [6] -1.75%

O=C1NC(Nc2ccccc2)=NC(C(F)(F)F)(C(F)(F)F)N1
inactive: [1] -1.5% | [2] 1.1% | [3] 36% | [4] 32.5% | [5] 39.6% | [6] -8%

CCOC(=O)C(=[N+]=[N-])C(=O)CN1C(=O)C2CC(C)=C(C)CC2C1O (stereo unspecified)
inactive: [1] -18.8% | [2] 1.15% | [3] -4.45% | [4] 1.85% | [5] -10.8% | [6] 16.9%

O=[N+]([O-])c1ccccc1N=NNc1ccccc1[N+](=O)[O-]
inactive: [1] 9.65% | [2] -4% | [3] 1.9% | [4] -26.6% | [5] 3.1% | [6] 3%

O=c1c2c([nH]c3c1ccc1[nH]c4c(c(=O)c13)CCCC4)CCCC2
inactive: [1] -18.9% | [2] -0.75% | [3] -12.6% | [4] -13.6% | [5] -8.5% | [6] -2.3%

COc1c(C(=O)O)[nH]c(=O)[nH]c1=O
inactive: [1] 4.85% | [2] -30.1% | [3] 5.8% | [4] -5.65% | [5] -14.3% | [6] -5.5%

CCN(CC)CCNC(=O)Cc1cc(O)c2c(c1O)C(=O)c1ccccc1C2=O
active: [1] 73% | [3] 76.8%
inactive: [2] 5% | [4] 40.9% | [5] 6.1% | [6] 51.5%

CC1=Nc2c(ccc3c2C(=O)c2ccccc2C3=O)NC(c2ccncc2)C1 (stereo unspecified)
inactive: [1] 31.1% | [2] 5% | [3] 47.6% | [4] 17.6% | [5] 0.35% | [6] 12.4%

c1ccc2c(c1)cnc1c3ccccc3ccc21
inactive: [1] 10.1% | [2] -7.85% | [3] -8.6% | [4] -21.9% | [5] 6.85% | [6] -0.5%

CC([N+](=O)[O-])S(=O)(=O)c1ccccc1 (stereo unspecified)
inactive: [1] 3.55% | [2] -20.1% | [3] -10.4% | [4] -7.45% | [5] -2.95% | [6] 5.5%

O=[N+]([O-])C(/C=C(\Cl)[N+](=O)[O-])=C1Nc2ccccc2N1
inactive: [1] 29.9% | [2] 45.1% | [3] 57.2% | [4] 19.4% | [5] 21.1% | [6] 50.5%

Cc1ccc(/C=N/NS(=O)(=O)c2ccccc2)cc1
inactive: [1] 18.4% | [2] 13.8% | [3] 15.6% | [4] -16.7% | [5] 12.1% | [6] 24.9%

O=C1CCCCC1CN1CCOCC1 (stereo unspecified)
inactive: [1] -37.5% | [2] -24.2% | [3] -5.3% | [4] -6.45% | [5] -22.1% | [6] -16.4%

COCOc1c(OC)c(C2(O)C(=O)N(C)c3ccccc32)c(OCOC)c(OC)c1C1(O)C(=O)N(C)c2ccccc21 (stereo unspecified)
inactive: [1] 0.9% | [2] 13.8% | [3] -14.9% | [4] -3.9% | [5] 0% | [6] 15.4%

Cc1nc(-c2ccccc2)ncc1C(O)CN1CCCCC1 (stereo unspecified)
inactive: [1] -21.7% | [2] 25.6% | [3] 18.1% | [4] -43.2% | [5] 20.5% | [6] 2.25%

O=C1C(Br)=C(Oc2ccccc2)C(=O)C(Br)=C1Oc1ccccc1
inactive: [1] 7.85% | [2] 11.4% | [3] 13.6% | [4] 1.05% | [5] 10.8% | [6] -8.45%

CCCCCC(C#N)CCC(C)=O (stereo unspecified)
inactive: [1] -6.7% | [2] -9.15% | [3] -9.3% | [4] -6.2% | [5] -0.95% | [6] -10%

c1ccc2c(N=C(Nc3cccc4ccccc34)c3cccc4ccccc34)cccc2c1
inactive: [1] 20.4% | [2] 19.6% | [3] 35.8% | [4] 28.9% | [5] 17.3% | [6] 13.6%

CN=C(Nc1cccc(C(F)(F)F)c1)SCc1ccc(N=C=S)cc1
inactive: [1] 9.7% | [2] 28.3% | [3] 60% | [4] 10.2% | [5] 38.8% | [6] 38.5%

Cc1cc(C)c2c(=O)cc(-c3cccc(Cl)c3)[nH]c2n1
inactive: [1] 15.6% | [2] -12.4% | [3] -25% | [4] -23.8% | [5] -50.7% | [6] -65.7%

Cn1c(=O)ccc2c(=O)c3c(ccc4ccccc43)oc21
inactive: [1] -10.1% | [2] -12.3% | [3] -28.1% | [4] -10.1% | [5] -7.05% | [6] -23.9%

C=COCCC(C(=O)OCC)C(=O)OCC
inactive: [1] 13.5% | [2] 26.5% | [3] 17.8% | [4] 4.2% | [5] 40.6% | [6] 13.1%

CCOC(=O)C1(C(F)(F)F)N=C(CC)OC(N2CCOCC2)=N1 (stereo unspecified)
inactive: [1] -23.9% | [2] -12.6% | [3] -18.7% | [4] 10.1% | [5] -16% | [6] -27.1%

CC1CCN(C(c2ccccc2)c2ccc3ccccc3c2O)CC1 (stereo unspecified)
active: [6] 75%
inactive: [1] 51.8% | [2] 42.2% | [3] 55.4% | [4] -6.8% | [5] 33.6%

COc1nc(Cl)nc(C(N)=O)c1N
inactive: [1] 7.95% | [2] 9.9% | [3] -11.5% | [4] -11.1% | [5] -2.65% | [6] -4.85%

O=C1c2ccccc2C(=O)N1C1Nc2ccccc2N1
inactive: [1] 20% | [2] 10.6% | [3] 9.3% | [4] -0.1% | [5] 16.7% | [6] 14.8%

O=C(CCCCCC(=O)CC(=O)CCc1ccccc1)CC(=O)CCc1ccccc1
inactive: [1] 53.3% | [2] 36.4% | [3] 53.5% | [4] 15.4% | [5] 19.1% | [6] 56.6%

CCOC(=O)N(C)Cc1ccc(Cl)cc1
inactive: [1] 5.75% | [2] -1.1% | [3] 1.25% | [4] -26.2% | [5] -11.8% | [6] 21.4%

CC(=O)Nc1cc(C)c(C)cc1[N+](=O)[O-]
inactive: [1] -2.5% | [2] -16.6% | [3] -9.45% | [4] 3.3% | [5] -27.1% | [6] -11.7%

Cc1nc2c(c(-c3ccc(Cl)cc3)n1)Cc1c(ccc3ccccc13)O2
inactive: [1] -15.4% | [2] -5.9% | [3] -9.2% | [4] -0.1% | [5] -28.8% | [6] -19%

Cc1ccc(C(=O)NC(C)C)cc1N=NN(C)C
inactive: [1] -34.2% | [2] -42.1% | [3] -46.9% | [4] 9.7% | [5] -31.7% | [6] -32.2%

C=Cc1ccc(OC2OC(CO)C(OC3OC(CO)C(O)C(O)C3O)C(O)C2O)cc1 (stereo unspecified)
inactive: [1] 14.7% | [2] -18.9% | [3] -1.1% | [4] -58.9% | [5] -0.35% | [6] -2.8%

COC(=O)C(Cc1[nH]c(N=Nc2ccc(Br)cc2)nc1N=Nc1ccc(Br)cc1)NC(C)=O (stereo unspecified)
inactive: [1] 43% | [2] -1% | [3] 27.1% | [4] -11.1% | [5] -3.55% | [6] -5.25%

C=C1C2CCC3(CCC4C5(C)CCCC4(C=NC5)C3C2)C1O (stereo unspecified)
inactive: [1] 8.5% | [2] -10.7% | [3] 3.6% | [4] 6.75% | [5] -7.3% | [6] 1.6%
